Bioassay records: PubChem, National Center for Advancing Translational Sciences (NCATS)
An excerpt weighted towards active compounds, which were near 7.7% of everything screened.
FMDV inh: antivirals against foot and mouth disease virus; FMDV antiviral cell-based qHTS; hit rate 1.2% among 410,000; Potency, µM (highest dose often 57.9 µM), for the others: at the top dose activity change, negative = inhibition, hits mostly inhibitors; calls by dose curve; tested in HEK293T cells; further: read-out not given here; potency means the concentration at half of the fitted maximal effect; nearly all actives have a fitted effect of over 45% in size
TbPYK inhibitor: T. brucei pyruvate kinase inhibition. Q57TT1. TbPYK enzyme, Kinase-Glo Plus ATP luminescence, 45 min. Potency, µM (top dose mostly 76.8 µM), for inactives: at the top dose activity, negative = inhibition, usual class: inhibitors. hit rate 0.12% among 410,000. AID 624173; further: potency means the concentration at half of the fitted maximal effect; nearly all actives have a fitted effect of over 50% in size
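Quantitative HTS: titrated library compounds versus trypanosomal pyruvate kinase in TEA buffer (pH 7.2) containing KCl, MgCl2, BSA and Tween-20. Reactions were initiated with ADP, 130 uM final. Kinase-Glo Plus luminescence was read after 45 min at RT.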
HCMV antiviral: blocks human cytomegalovirus replication | HFF cells, HCMV-luciferase reporter, 72 h; active compounds read low | activity change, negative = inhibition, % at 57.5 µM | hit rate 4.5% among 410,000; in the data active means activity change below about -60%; inconclusive means no clear call, values can overlap the other calls; inactive means above about -39%
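Inhibition of viral replication was scored as loss of reporter luminescence in HFFs infected with HCMV-luciferase (MOI 1 PFU/cell) for 72 h; compounds tested at 2 doses, normalized to buffer and Salinomycin controls.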
RE007 growth inh: less growth of the S. pombe RE007 Vpr strain; S. pombe RE007 Vpr strain, BacTiter-Glo ATP luminescence, 24 h; Potency, µM (doses to about 92.2 µM), without a hit: at the highest dose activity change, negative = less growth, most hits filed as inhibitors; hit rate 0.21% among 360,000; AID 651644; active means well fitted falling curve with a large enough effect; inconclusive means small, poorly fitted or top-dose-only effect; inactive means no such curve, though single readings can be large or run the other way; further: potency means the concentration at half of the fitted maximal effect; nearly all actives have a fitted effect of over 50% in size
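Fission yeast RE007 carrying one integrated HIV-1 vpr copy, seeded at OD 0.01 in PMG+AL medium with 23 nL pinned compound. Grown 24 h at 30 degrees; viability read by BacTiter-Glo luminescence after 5 min.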
FBPA Giardia inh: inhibitors of Giardia lamblia fructose-1,6-bisphosphate aldolase | purified Giardia FBPA | Potency, µM (top dose mostly 59.6 µM), without a hit: at the highest dose activity, negative = inhibition, hits mostly inhibitors | hit rate 0.71% among 290,000; further: potency means the concentration at half of the fitted maximal effect; nearly all actives have a fitted effect of over 55% in size
Target sequence (A8B2U2 whole entry, looked up): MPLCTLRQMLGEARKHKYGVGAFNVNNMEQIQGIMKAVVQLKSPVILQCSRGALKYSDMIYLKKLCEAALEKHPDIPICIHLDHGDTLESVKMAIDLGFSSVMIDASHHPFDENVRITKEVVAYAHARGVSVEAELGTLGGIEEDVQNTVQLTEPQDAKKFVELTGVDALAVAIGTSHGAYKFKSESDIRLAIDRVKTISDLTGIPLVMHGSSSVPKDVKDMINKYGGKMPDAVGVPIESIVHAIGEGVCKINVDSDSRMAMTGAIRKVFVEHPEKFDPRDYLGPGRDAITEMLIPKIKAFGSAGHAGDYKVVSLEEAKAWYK
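Giardia FBPA (40 nM reagent) was preincubated 10 min at RT with compound (up to 57.5 uM final), then substrate plus GAPDH/TPI/NAD/arsenate coupling system with diaphorase/resazurin was added; resorufin fluorescence (525/598 nm) was read after 20 min.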
Sm TGR block: S. mansoni TGR enzyme inhibition. Q962Y6. purified TGR, DTNB reduction, TNB absorbance 405 nm. Potency, µM (titrated, usually from 114 µM), inactives show top-dose activity change, negative = inhibition, usual class: inhibitors. hit rate 3% among 360,000. AID 485364; further: potency means the concentration at half of the fitted maximal effect; nearly all actives have a fitted effect of over 60% in size
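Kinetic colorimetric format: TGR-catalysed, NADPH-driven DTNB reduction monitored via TNB absorbance. Enzyme dispensed at 20 nM; compound exposure 15 min at room temperature before reaction start.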
Starred values were filed as active, the others as inactive; ? = inconclusive; / = no result given; ! = not active in a repeat; [ ] = dose if it differs, or a comment. Unless noted, the call rests on the fitted dose curve; in most records, active means well fitted curve in the direction sought with a large enough effect; inconclusive means small, poorly fitted or top-dose-only effect, or another doubt; inactive means no such curve, though single readings can be large; an effect the other way counts as inactive or inconclusive. On the % scale 0 is the no-effect control and ±100 the full control effect.

SMILES	FMDV inh	TbPYK inhibitor	HCMV antiviral	RE007 growth inh	FBPA Giardia inh	Sm TGR block
N#C/C(=C(/O)c1ccc(Cl)cc1)c1nc2ccccc2[nH]1	7%	-4%	-29	0%	5%	-4%
O=C(CNc1ccc(C(F)(F)F)cc1)Nc1cccc(S(=O)(=O)N2CCCC2)c1	-7%	5%	95	-1%	/	5%
O=[N+]([O-])c1cc(O)c2ncccc2c1	-22%	0%	-97*	7.9µM*	?	-5%
COc1ccc(C(=O)N2CCN(c3nc4c(OC)cccc4s3)CC2)cc1OC	?	-2%	-84*	/	/	-2%
COc1ccccc1NS(=O)(=O)c1cccc(NC(=O)NCCCl)c1	8%	?	10	-2%	-20%	-7%
CCc1nnc(NS(=O)(=O)c2ccc(NC(=O)/C=C/c3ccccc3Cl)cc2)s1	7%	0%	-16	8%	17%	/
CC1=NN(c2cccc(F)c2)C(=O)/C1=C/c1ccc(N(C)C)cc1	39%	-1%	13	0%	6%	-17%
c1ccc(-n2cnc3ccccc32)cc1	22%	0%	-93*	-10%	3%	-1%
O=C(CCS(=O)(=O)c1ccc(Br)cc1)Nc1ccccc1Cl	-26%	1%	-10	5%	14%	4%
CN1COc2ccc3ccccc3c2C1	-11%	0%	-37	-6%	-10%	4µM*
COc1cccc(C(=O)Nc2cccnc2)c1	24%	-9%	12	3%	-2%	-10%
CN(Cc1ccco1)C(=O)c1cccc(S(=O)(=O)N2CCN(Cc3ccccc3)CC2)c1	-23%	-7%	-12	2%	/	/
COC1/C=C/C=C(\C)Cc2cc(O)c(Cl)c(c2)N(C)C(=O)CC(OC(=O)C(C)C)C2(C)OC2C(C)C2CC1(O)NC(=O)O2 (centres undefined)	0%	3%	-91*	-6%	/	/
CCOC(=O)CC1C(=O)NCCN1C(=O)c1cc2c(=O)n3cccc(C)c3nc2s1 (centres undefined)	-21%	-9%	72	-12%	-3%	35µM*
N#Cc1c(NC(=O)c2ccc(Cn3cc(Br)cn3)o2)sc2c1CCCCCC2	?	-16%	-99*	-6%	-7%	-29%
CCN(c1ccccc1)S(=O)(=O)c1ccc(Cl)c(NC(=O)CSc2ncn[nH]2)c1	0%	-14%	-101*	/	10%	7%
Cc1ccc(-c2nn(-c3ccccc3)cc2/C=N/NC(=O)c2ccc(Br)o2)cc1	28µM*	-2%	22	12%	-7%	12%
Cc1nc(S(=O)(=O)NC2CCCCC2)c(C#N)c(C)c1Cl	80%	5%	?	8%	6%	-17%
CN(c1ccccc1)S(=O)(=O)c1cccc(C(=O)Nc2ccc3c(c2)CCC3)c1	-16%	-5%	?	2%	-5%	-6%
O=C(Nc1ccc(N2CCOCC2)cc1)c1ccc(COc2ccccc2)cc1	-27%	3%	-73*	-5%	0%	-17%
CCc1ccccc1N1CSC2=C(C#N)C(c3ccccc3F)CC(=O)N2C1 (centres undefined)	?	8.9µM*	8	-14%	6.3µM*	18µM*
CC(C)Oc1ccc(CC2CC(=O)NC2=O)cc1 (centres undefined)	-7%	0%	-8	10%	5%	2%
CCCOc1ccc(C2CC(=O)Nc3c2c(C)nn3-c2nncc(-c3cccc(OC)c3)n2)cc1OC (centres undefined)	?	-11%	9	/	/	1%
CCOC(=O)c1c(NC(=O)COc2cccc3c2CCN(C)C3=O)sc2c1CCC2	?	-3%	-63*	-6%	3%	?
O=C(NCCc1c[nH]c2ccccc12)c1ccccc1O	/	/	/	/	-9%	/
SMILES	FMDV inh	TbPYK inhibitor	HCMV antiviral	RE007 growth inh	FBPA Giardia inh	Sm TGR block
O=C(c1ccc(CS(=O)(=O)c2ccc(Br)cc2)o1)N1CCN(c2ncccn2)CC1	0%	-2%	17	7%	3%	50µM*
Cn1nc(C(=O)OCc2ccc(F)cc2)c2ccccc2c1=O	0%	7%	-23	-2%	6%	-1%
CN(CC(=O)Nc1ccc(Cl)cc1)C(=O)c1cccc(S(=O)(=O)N2CCN(Cc3ccccc3)CC2)c1	22µM*	-7%	-73*	2%	/	-6%
COc1cccc([C@@H]2Oc3ccc(Br)cc3C[C@H]2OC(=O)Nc2cc(OC)c(OC)c(OC)c2)c1	/	/	/	/	-1%	/
COc1ccc(Br)cc1C(C[N+](=O)[O-])c1c(N)n(C)c(=O)n(C)c1=O (centres undefined)	?	-4%	-100*	10µM*	-3%	-20%
c1ccc2c(c1)OCC(C1=NCCN1)O2 (centres undefined)	?	-2%	4	-17%[18.4 µM]	-7%	-23%
O=C(N/N=C/c1ccc([N+](=O)[O-])s1)C(O)c1ccccc1 (centres undefined)	43%	-2%	-91*	-8%	?	32µM*
COc1cc(/C=C/C(=O)OC2CC3CCC2(C)C3(C)C)ccc1O (centres undefined)	17%	-6%	-103*	?	-11%	-23%
O=[N+]([O-])c1ccc(COc2ccccc2CO)cc1	/	/	63	/	/	/
O=C(Cn1c(=O)oc2cc(S(=O)(=O)N3CCCC3)ccc21)NCc1ccc(F)cc1	0%	-2%	-70*!	40%	-1%	1%
CCOC(=O)N1CCN(S(=O)(=O)/C=C/c2ccccc2)CC1	-12%	/	-10	0%[3.69 µM]	10%	-1%
Cc1ccc(S(=O)(=O)c2nc(-c3ccccc3Cl)oc2N(C)C)cc1	25%	-4%	/	-18%	/	-9%
Cc1nc2sc(C(c3ccco3)N3CC(C)OC(C)C3)c(O)n2n1 (centres undefined)	18%	-16%	30	0%	?	45µM*
CC(C)CC(NS(=O)(=O)c1ccc2[nH]c(=O)c(=O)[nH]c2c1)C(=O)O (centres undefined)	-9%	2%	-33	7%	14%	?
COCCCNC(=O)C1CCN(c2cc(C)nc3c(-c4ccc(OC)c(OC)c4)c(C)nn23)CC1	0%	3%	4	/	/	4%
CCOc1ccc(C(=O)Nc2ccc(S(=O)(=O)Nc3nccc(C)n3)cc2)cc1OCC	8%	4%	-14	0%	-16%	3%
CCc1ccc(NC(=O)CSc2ncc(S(=O)(=O)c3cc(C)ccc3C)c(=O)[nH]2)cc1	-7%	2%	-1	/	/	-11%
CCCCOc1ccc(OCCCN2CCOCC2)cc1	-17%	-4%	85	2%	-5%	0%
CCN(CC)S(=O)(=O)c1ccc(NC(=O)c2ccc(CN3CCOCC3)cc2)cc1	/	4%	-95*	-7%	-1%	-1%
CCC1CCc2c(sc(NC(=O)C3c4ccccc4Oc4ccccc43)c2C#N)C1 (centres undefined)	-18%	-3%	18	/	/	55%
